Results on eleven compounds are retold here after PubChem BioAssay (Tox21).

A short description of assay [1]: qHTS assay to identify small molecule agonists of the vitamin D receptor (VDR) signaling pathway - cell viability counter screen (AID 743224). Further: series mostly up to about 63 µM; nearly all actives have a fitted effect of over 50% in size. The gist of the method: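 VDR-bla cells were preincubated 4 h at 37C/5% CO2, then exposed to compounds for 16 h. After the 2 h room-temperature bla FRET read, CellTiter-Glo was added to the same wells and luminescence read after 30 min.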

Assay [2] can be described thus: qHTS assay to identify small molecule antagonists of the vitamin D receptor (VDR) signaling pathway - cell viability counter screen (AID 743225). Further: nearly all actives have a fitted effect of over 50% in size. Further: potency means the concentration at half of the fitted maximal effect. The gist of the method:
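Viability counter screen run in the same wells as the beta-lactamase reporter assay: HEK 293T VDR-UAS-bla cells, 16 h compound exposure at 37C with 3 nM (final) 1-alpha,25-dihydroxyvitamin D3. CellTiter-Glo luminescence, 30 min, room temperature.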

Assay [3] is described as follows: qHTS assay to identify small molecule agonists of the NFkB signaling pathway (AID 1159509; active means well fitted curve in the direction sought with a large enough effect in the signal ratio in the repeat runs, not every such curve was filed as active; the % refers to the signal ratio; further: series mostly up to about 61 µM). The gist of the method: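 ME-180 NFkB-bla, 2,000 cells/well, overnight plating; cpd pinned in DMSO, 5 h 37 C; B/G FRET substrate 1.5 h RT; ex 405, em 460/530 nm.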
Assay [4] can be described thus: qHTS assay to identify small molecule agonists of the NFkB signaling pathway - cell viability counter screen (AID 1159515; calls by dose curve; further: nearly all actives have a fitted effect of over 55% in size; further: potency means the concentration at half of the fitted maximal effect). The method in brief: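 NFkB-bla ME-180 cells, 2,000/well, were plated overnight at 37 C, 5% CO2, then exposed to compounds in DMSO for 5 hr. After the bla FRET read, CellTiter-Glo was added to the same wells; luminescence was read after 30 min at room temperature.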

Assay [5] can be described thus: qHTS assay to identify small molecule agonists of the endoplasmic reticulum stress response signaling pathway - cell viability counter screen (AID 1159517; calls by dose curve;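 further: HeLa cells carrying an ER stress response element beta-lactamase reporter; series mostly up to about 61 µM; nearly all actives have a fitted effect of over 50% in size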). The method in brief:
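ESRE-bla HeLa cells, 1,500 per well, seeded overnight then treated with compounds for 5 hr at 37 C. After the beta-lactamase read, viability in the same wells is measured by CellTiter-Glo luminescence after 30 min at room temperature.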
(qHTS replaces the single test concentration by a dilution series.)

Assay [6] in a line: qHTS assay to identify small molecule antagonists of the retinoid-related orphan receptor gamma (ROR-gamma) signaling pathway - cell viability counter screen (AID 1159520). Further: nearly all actives have a fitted effect of over 50% in size. The method in brief: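 Tet-on ROR gamma CHO cells were given compounds for 2 hr, then doxycycline hyclate at 1 uM final, and incubated 16 hr at 37 C. Viability was measured as ATP content by CellTiter-Glo luminescence.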

The target in assay [7] is Nuclear receptor ROR-gamma (Homo sapiens) (UniProt P51449). The experiment in a line: qHTS assay to identify small molecule antagonists of the retinoid-related orphan receptor gamma (ROR-gamma) signaling pathway (AID 1159521; further: nearly all actives have a fitted effect of over 50% in size; further: potency means the concentration at half of the fitted maximal effect). The method in brief: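 Luminescence readout (ONE-Glo, 30 min RT) after 16 h doxycycline induction; loss of signal scored as antagonism. CHO cells with TET-inducible RORγ and RORE-LUC reporter; compounds added 2 h before 1 uM final doxycycline.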

Assay [8] can be described thus: qHTS assay to identify small molecule agonists of the AP-1 signaling pathway - cell viability counter screen (AID 1159525; calls by dose curve; further: nearly all actives have a fitted effect of over 55% in size; further: potency means the concentration at half of the fitted maximal effect). The method in brief:
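AP-1-bla ME-180 cells in Opti-MEM with 0.5% dialyzed FBS, compound exposure 5 h at 37 C in 15-point titration. Viability read in the same wells as ATP content by CellTiter-Glo luminescence, normalised to tetra-n-octylammonium bromide and DMSO controls.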

Assay [9] can be described thus: qHTS assay to identify small molecule agonists of the AP-1 signaling pathway (AID 1159526; calls by dose curve).
Assay [10] is described as follows: qHTS assay to identify small molecule agonists of the RXR signaling pathway - cell viability counter screen (AID 1159529). Further: nearly all actives have a fitted effect of over 50% in size. Further: potency means the concentration at half of the fitted maximal effect. The gist of the method:
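Luminescence from CellTiter-Glo (30 min, RT) measured viability in the same wells as the beta-lactamase reporter readout. Cells: GeneBLAzer RXR-alpha HEK 293T, 2% charcoal-stripped FBS. Compound exposure 16 hr, 37 C.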

The nature of assay [11]: qHTS assay to identify small molecule antagonists of the retinoid acid receptor (RAR) signaling pathway - cell viability counter screen (AID 1159551). Further: nearly all actives have a fitted effect of over 35% in size. The method in brief: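 C3RL4 cells were seeded overnight at 37 C, then treated with compounds plus 1 uM (final) retinol for 6 h at 37 C. Viability was read as ATP by CellTiter-Glo luminescence after 30 min at room temperature.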

The nature of assay [12]: qHTS assay to identify small molecule antagonists of the retinoic acid receptor (RAR) signaling pathway (AID 1159552; further: nearly all actives have a fitted effect of over 50% in size). The gist of the method:
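Luminescence from a RARE luciferase reporter in C3RL4 cells served as read-out. Cells received compounds together with 1 uM final retinol and incubated 6 hr at 37 C before detection reagent was added for 30 min at room temperature.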

The nature of assay [13]: qHTS assay to identify small molecule agonists of the retinoic acid receptor (RAR) signaling pathway (AID 1159553). The method in brief: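 C3RL4 cells carrying a RARE luciferase reporter were plated overnight at 37 C, then exposed to compounds in DMSO for 6 hr at 37 C and 5% CO2. Luminescence was read 30 min after luciferase reagent addition at room temperature.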
Assay [14] addresses Retinoic acid receptor RXR-alpha (Homo sapiens) (UniProt P19793). Briefly: qHTS assay to identify small molecule agonists of the RXR signaling pathway (AID 1159527; calls by dose curve; further: nearly all actives have a fitted effect of over 35% in size). The gist of the method: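 Agonist mode; 9-cis retinoic acid positive control. HEK 293T UAS-bla reporter cells, 2% charcoal-stripped FBS, 16 hr compound exposure at 37 C/5% CO2. LiveBLAzer B/G FRET substrate 2 hr RT; ex 405, em 460/530 nm.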

Structures are written as SMILES. Results filed as inconclusive are left out. A number with no mark means an inactive call. Active and inactive are the calls of the source. Unless noted, the call rests on the fitted dose curve; in most records, active means well fitted curve in the direction sought with a large enough effect in the repeat runs; inconclusive means weak or mixed curves; inactive means no such curve, though single readings can be large; an effect the other way counts as inactive or inconclusive.

Retinoic acid receptor RXR-alpha (Homo sapiens), sequence (P19793 whole entry, looked up): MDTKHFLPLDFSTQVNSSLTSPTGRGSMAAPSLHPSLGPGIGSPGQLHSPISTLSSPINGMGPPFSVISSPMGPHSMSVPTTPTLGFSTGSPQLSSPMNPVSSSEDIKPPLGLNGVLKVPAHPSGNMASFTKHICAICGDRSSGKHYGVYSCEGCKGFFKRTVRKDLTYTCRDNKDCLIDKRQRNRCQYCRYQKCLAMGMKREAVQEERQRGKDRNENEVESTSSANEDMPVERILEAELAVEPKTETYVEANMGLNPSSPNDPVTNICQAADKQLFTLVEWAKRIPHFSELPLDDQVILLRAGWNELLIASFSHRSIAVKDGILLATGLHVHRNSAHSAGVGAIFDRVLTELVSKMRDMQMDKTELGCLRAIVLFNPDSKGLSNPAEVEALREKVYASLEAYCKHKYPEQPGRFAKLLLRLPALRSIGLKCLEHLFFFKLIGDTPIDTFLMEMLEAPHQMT

Take `COc1cc(OC)c2ccc(=O)oc2c1`: the Potency result in assay [1], in [2], in assay [4], in [5], in assay [6] and in assay [7] was “inactive” in each case. The Potency result in [8], in assay [10] and in assay [11] was “inactive” each time. Besides, the result in assay [3] and in [9] was inactive.
As to `CCCC(=O)OC(=O)CCC`, the Potency result in assay [2], in assay [4], in assay [5], in assay [6], in assay [7] and in assay [8] was “inactive” in each case. For the same compound, the Potency entry in [10], in assay [11], in assay [12] and in [13] was “inactive” throughout. In addition, the outcome in assay [3] and in assay [9] was inactive.
For the compound `CCCc1nc2c(C)cc(-c3nc4ccccc4n3C)cc2n1Cc1ccc(-c2ccccc2C(=O)O)cc1`, the Potency entry in [1], in assay [2], in [4], in [5], in assay [6] and in [7] was “inactive” each time. For the same compound, the Potency result in [8] and in assay [12] was “inactive” each time. Moreover, the call in [3] and in assay [9] was inactive.
For `CCCCCCCCCCCCCC(=O)OCC(O)CO` (stereo not drawn), the Potency entry in assay [1], in [4], in assay [5], in assay [6], in assay [7] and in assay [8] was “inactive” in each case. The Potency entry in [11], in [12] and in assay [13] was “inactive” throughout. Besides, the outcome in assay [3] and in [9] was inactive.
Regarding `C1=CCC2CC=CC2C1` (stereo not drawn), the Potency entry in assay [1], in assay [2], in assay [4], in [5], in assay [6] and in assay [7] was “inactive” throughout. The Potency result in assay [8], in assay [14], in [10] and in assay [11] was “inactive” each time. The call in [3] and in [9] was inactive.
As for `CC/C=C\C/C=C\C/C=C\CCCCCCCC(=O)OCC`, the outcome in [3] and in [9] was inactive. The Potency result in assay [4], in assay [5], in assay [6], in assay [7], in assay [8] and in [11] was “inactive” throughout. The Potency entry in [12] was “inactive”.
In the case of `CNS(=O)(=O)c1cc(C(=O)N2CCC(CCN3C4CCC3CC(n3c(C)nc5ccccc53)C4)(c3cccc(F)c3)CC2)c(Cl)cc1F` (stereo not drawn), the Potency is 13.8 µM (active) in assay [2]; 38.9 µM (active) in [4]; 7.7 µM (active) in assay [7]; 24.5 µM (active) in [8]; 6.16 µM (active) in assay [10]. Also, the outcome in [3] and in [9] was inactive. Besides, the Potency entry in assay [5] and in assay [6] was “inactive” in each case.
On to `CC(=O)OCC(C)C`, for which the Potency entry in [2], in [4], in assay [5], in assay [6], in assay [7] and in assay [8] was “inactive” in each case. The Potency entry in [10], in assay [11], in assay [12] and in assay [13] was “inactive” each time. Further, the compound was classed as inactive in assay [3] and in [9].
For the compound `CC1=CC[C@@]23C[C@@H]1C(C)(C)[C@@H]2CC[C@H]3C`, the Potency result in assay [1], in assay [2], in [4], in [5], in [6] and in assay [7] was “inactive” throughout. For the same compound, the Potency entry in [8], in assay [14], in assay [10], in [12] and in assay [13] was “inactive” each time. The outcome in assay [3] and in assay [9] was inactive.
`O=C(O)CN1C(=O)c2cccc3cccc(c23)C1=O`: the Potency entry in assay [1], in [2], in assay [4], in [5], in assay [6] and in assay [7] was “inactive” each time. For the same compound, the Potency result in [8], in [14], in assay [10] and in assay [11] was “inactive” each time. The compound was called inactive in [3] and in assay [9].
For the compound `CCCCOC(=O)CCCCC(=O)OCCCC`, the Potency entry in [2], in assay [4], in assay [5], in assay [6], in assay [7] and in assay [8] was “inactive” each time. The Potency result in assay [10], in [11], in [12] and in assay [13] was “inactive” in each case. The outcome in assay [3] and in [9] was inactive.
